Results reported in PubChem BioAssay (Tox21).
Values without a mark were called inactive. A call without a number means that no potency is given here. The source made the active and inactive calls. Unless noted, the call rests on the fitted dose curve; in most records, active means well fitted curve in the direction sought with a large enough effect in the repeat runs; inconclusive means weak or mixed curves; inactive means no such curve, though single readings can be large; an effect the other way counts as inactive or inconclusive.

Tests used:
[1] = qHTS assay to identify small molecule antagonists of the thyroid receptor (TR) signaling pathway - cell viability counter screen (AID 743064); further: nearly all actives have a fitted effect of over 50% in size; further: potency means the concentration at half of the fitted maximal effect
Summary of the method: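 In rat pituitary GH3.TRE-Luc reporter cells co-exposed to compound and 1 nM T3 for 23.5 h, cytotoxicity was assessed with CellTiter-Fluor in the same wells, read by fluorescence.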

[2] = qHTS assay to identify small molecule antagonists of the thyroid receptor (TR) signaling pathway (AID 743065); further: nearly all actives have a fitted effect of over 55% in size; further: potency means the concentration at half of the fitted maximal effect
Summary of the method: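 GH3.TRE-Luc rat pituitary cells (two TREs driving luciferase) were dosed with compound, then stimulated with 1 nM T3 (final) for 23.5 h at 37 C. ONE-Glo luminescence was the read-out, with CellTiter-Fluor fluorescence as the cytotoxicity counter-screen.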

[3] = qHTS assay to identify small molecule antagonists of the estrogen receptor alpha (ER-alpha) signaling pathway - cell viability counter screen (AID 743074; calls by dose curve;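 further: HEK293 cells carrying ER-alpha-UAS-bla reporter stimulated with 17beta-estradiol; nearly all actives have a fitted effect of over 45% in size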; further: potency means the concentration at half of the fitted maximal effect)
[4] = molecular target: Estrogen receptor (Homo sapiens) (UniProt P03372); assay: qHTS assay to identify small molecule agonists of the estrogen receptor alpha (ER-alpha) signaling pathway (AID 743075; calls by dose curve;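 further: HEK293 GripTite cells with ER-alpha and UAS-driven beta-lactamase reporter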; further: potency means the concentration at half of the fitted maximal effect)
[5] = qHTS assay to identify small molecule antagonists of the estrogen receptor alpha (ER-alpha) signaling pathway using the BG1 cell line - cell viability counter screen (AID 743081);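 further: compound given together with 17beta-estradiol as the ER stimulus; nearly all actives have a fitted effect of over 45% in size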; further: potency means the concentration at half of the fitted maximal effect
Aromatase (Homo sapiens) = Aromatase (Homo sapiens) (UniProt P11511); assay: qHTS assay to identify aromatase inhibitors (AID 743083); further: nearly all actives have a fitted effect of over 55% in size; further: potency means the concentration at half of the fitted maximal effect
[6] = qHTS assay to identify aromatase inhibitors - cell viability counter screen (AID 743084);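 further: cells stimulated with testosterone during compound exposure; nearly all actives have a fitted effect of over 55% in size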
[7] = molecular target: Aryl hydrocarbon receptor (Homo sapiens) (UniProt P35869); assay: qHTS assay to identify small molecule that activate the aryl hydrocarbon receptor (AhR) signaling pathway (AID 743085); further: nearly all actives have a fitted effect of over 15% in size; further: potency means the concentration at half of the fitted maximal effect;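 on activation: HG2L7.5c1 human HepG2 liver cells with stably integrated DRE-driven firefly reporter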
Summary of the method: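 AhR agonist activity is inferred from enhanced light output of a DRE-controlled firefly luciferase reporter in HepG2 cells, measured with ONE-Glo following 24 h treatment at 37C.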

[8] = qHTS assay to identify small molecule that activate the aryl hydrocarbon receptor (AhR) signaling pathway - cell viability counter screen (AID 743086);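 further: HepG2 liver cells carrying the AhR DRE luciferase reporter; nearly all actives have a fitted effect of over 45% in size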
Summary of the method: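 HepG2-AhR-luc (HG2L7.5c1) cells, 4000/well, treated 24 h at 37 C with compound; viability measured as CellTiter-Fluor fluorescence after 30 min in the same wells as the luciferase read.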

[9] = qHTS assay to identify small molecule phospholipidosis (PLD) inducers (AID 1259344; active means well fitted curve in the direction sought with a large enough effect; inconclusive means small, poorly fitted or top-dose-only effect, or another doubt; inactive means no such curve, though single readings can be large; an effect the other way counts as inactive or inconclusive)
Summary of the method: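 Quantitative HTS in HepG2: compound plus LipidTOX Red dye for 24 h, paraformaldehyde fixation with Hoechst 33342, widefield high-content imaging; amiodarone as positive and DMSO as negative control.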

[10] = system: thyroid hormone receptor (rat, GH3 cells); assay: qHTS assay to identify small molecule agonists of the thyroid receptor (TR) signaling pathway (AID 743066; calls by dose curve)
[11] = qHTS assay to identify small molecule antagonists of the estrogen receptor alpha (ER-alpha) signaling pathway using the BG1 cell line (AID 743080; calls by dose curve;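 further: BG1 cells stimulated with 17beta-estradiol alongside compound; nearly all actives have a fitted effect of over 25% in size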; further: potency means the concentration at half of the fitted maximal effect)
Summary of the method: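 Seeding, 24 h rest, compound transfer from DMSO, 17beta-estradiol addition, 21.5 h incubation, CellTiter-Fluor (30 min, 37 C), then ONE-Glo (30 min, room temperature): this sequence was run on BG1-Luc-4E2 reporter cells.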

[12] = molecular target: Peroxisome proliferator-activated receptor gamma (Homo sapiens) (UniProt P37231); assay: qHTS assay to identify small molecule agonists of the peroxisome proliferator-activated receptor gamma (PPARg) signaling pathway (AID 743094; active means well fitted activation curve with a large enough effect in the signal ratio in the repeat runs, not every such curve was filed as active; inconclusive means weak or mixed curves, or effect the other way; inactive means no such curve, though single readings can be large or run the other way; the % refers to the signal ratio)
Summary of the method: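 Compounds dissolved in DMSO were added to PPARg UAS-bla HEK293H cells for 17 h at 37C, and reporter expression was quantified by fluorescence intensity after 1 h with LiveBLAzer B/G FRET substrate.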

[13] = molecular target: Estrogen receptor (Homo sapiens) (UniProt P03372); assay: qHTS assay to identify small molecule antagonists of the estrogen receptor alpha (ER-alpha) signaling pathway (AID 743069; active means well fitted curve in the direction sought with a large enough effect in the signal ratio in the repeat runs, not every such curve was filed as active; inconclusive means weak or mixed curves, or effect the other way; inactive means no such curve, though single readings can be large or run the other way; the % refers to the signal ratio)
Summary of the method: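 Reporter cells (ER-alpha-bla, HEK293 background) are conditioned overnight in stripped-serum medium (2% charcoal-stripped FBS). Compound and 17beta-estradiol exposure runs 18 hr at 37C, 5% CO2.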

[14] = molecular target: Estrogen receptor (Homo sapiens) (UniProt P03372); assay: qHTS assay to identify small molecule agonists of the estrogen receptor alpha (ER-alpha) signaling pathway using the BG1 cell line (AID 743079); details: BG1Luc4E2 cells, ERE-luciferase agonist, 22 h; activation: at 70.3 µM (top of the series); further: nearly all actives have a fitted effect of over 20% in size

Sequence of Estrogen receptor (Homo sapiens) (P03372 whole entry, looked up): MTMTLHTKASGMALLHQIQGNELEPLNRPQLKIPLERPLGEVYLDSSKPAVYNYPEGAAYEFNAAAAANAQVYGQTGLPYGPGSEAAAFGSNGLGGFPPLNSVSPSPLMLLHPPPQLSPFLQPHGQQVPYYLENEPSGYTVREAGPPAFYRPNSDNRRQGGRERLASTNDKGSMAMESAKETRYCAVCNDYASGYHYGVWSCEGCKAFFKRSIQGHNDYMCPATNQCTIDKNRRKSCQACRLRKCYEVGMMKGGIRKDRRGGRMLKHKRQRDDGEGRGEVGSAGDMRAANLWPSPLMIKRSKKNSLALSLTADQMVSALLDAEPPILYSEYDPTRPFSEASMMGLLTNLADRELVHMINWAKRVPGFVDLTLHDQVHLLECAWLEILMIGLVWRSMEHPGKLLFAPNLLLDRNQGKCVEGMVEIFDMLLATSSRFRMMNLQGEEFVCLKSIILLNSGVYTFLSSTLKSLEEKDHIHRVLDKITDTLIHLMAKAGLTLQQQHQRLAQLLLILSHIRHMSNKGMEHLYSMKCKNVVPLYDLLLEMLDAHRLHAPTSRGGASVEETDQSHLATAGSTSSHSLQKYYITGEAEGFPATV
Sequence of Peroxisome proliferator-activated receptor gamma (Homo sapiens) (P37231 whole entry, looked up): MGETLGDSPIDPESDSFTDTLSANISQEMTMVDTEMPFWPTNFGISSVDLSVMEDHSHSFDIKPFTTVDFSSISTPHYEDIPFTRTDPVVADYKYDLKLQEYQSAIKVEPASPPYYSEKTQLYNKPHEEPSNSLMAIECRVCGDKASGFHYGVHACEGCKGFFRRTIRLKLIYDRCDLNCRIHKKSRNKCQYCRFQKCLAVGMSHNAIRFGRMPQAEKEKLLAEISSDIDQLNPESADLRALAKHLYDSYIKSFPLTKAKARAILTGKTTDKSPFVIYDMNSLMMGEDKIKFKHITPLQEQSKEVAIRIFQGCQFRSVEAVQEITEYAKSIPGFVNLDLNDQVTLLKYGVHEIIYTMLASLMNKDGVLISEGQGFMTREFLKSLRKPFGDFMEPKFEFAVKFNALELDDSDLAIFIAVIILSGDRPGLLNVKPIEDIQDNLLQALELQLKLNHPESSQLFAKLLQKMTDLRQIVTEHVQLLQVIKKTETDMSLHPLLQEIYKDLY
Sequence of Aromatase (Homo sapiens) (P11511 whole entry, looked up): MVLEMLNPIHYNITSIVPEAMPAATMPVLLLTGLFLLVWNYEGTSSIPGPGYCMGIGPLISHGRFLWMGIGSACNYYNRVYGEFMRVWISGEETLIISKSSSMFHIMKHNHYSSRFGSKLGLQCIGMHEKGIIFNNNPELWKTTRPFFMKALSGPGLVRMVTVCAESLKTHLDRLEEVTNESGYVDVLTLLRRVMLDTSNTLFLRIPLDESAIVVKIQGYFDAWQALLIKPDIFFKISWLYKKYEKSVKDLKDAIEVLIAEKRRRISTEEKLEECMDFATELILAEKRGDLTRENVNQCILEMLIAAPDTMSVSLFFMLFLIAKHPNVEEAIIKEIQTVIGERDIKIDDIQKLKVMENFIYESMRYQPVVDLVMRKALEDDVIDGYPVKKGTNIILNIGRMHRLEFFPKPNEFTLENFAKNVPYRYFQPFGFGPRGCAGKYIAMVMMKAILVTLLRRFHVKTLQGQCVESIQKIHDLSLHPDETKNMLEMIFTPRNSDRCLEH
Sequence of Aryl hydrocarbon receptor (Homo sapiens) (P35869 whole entry, looked up): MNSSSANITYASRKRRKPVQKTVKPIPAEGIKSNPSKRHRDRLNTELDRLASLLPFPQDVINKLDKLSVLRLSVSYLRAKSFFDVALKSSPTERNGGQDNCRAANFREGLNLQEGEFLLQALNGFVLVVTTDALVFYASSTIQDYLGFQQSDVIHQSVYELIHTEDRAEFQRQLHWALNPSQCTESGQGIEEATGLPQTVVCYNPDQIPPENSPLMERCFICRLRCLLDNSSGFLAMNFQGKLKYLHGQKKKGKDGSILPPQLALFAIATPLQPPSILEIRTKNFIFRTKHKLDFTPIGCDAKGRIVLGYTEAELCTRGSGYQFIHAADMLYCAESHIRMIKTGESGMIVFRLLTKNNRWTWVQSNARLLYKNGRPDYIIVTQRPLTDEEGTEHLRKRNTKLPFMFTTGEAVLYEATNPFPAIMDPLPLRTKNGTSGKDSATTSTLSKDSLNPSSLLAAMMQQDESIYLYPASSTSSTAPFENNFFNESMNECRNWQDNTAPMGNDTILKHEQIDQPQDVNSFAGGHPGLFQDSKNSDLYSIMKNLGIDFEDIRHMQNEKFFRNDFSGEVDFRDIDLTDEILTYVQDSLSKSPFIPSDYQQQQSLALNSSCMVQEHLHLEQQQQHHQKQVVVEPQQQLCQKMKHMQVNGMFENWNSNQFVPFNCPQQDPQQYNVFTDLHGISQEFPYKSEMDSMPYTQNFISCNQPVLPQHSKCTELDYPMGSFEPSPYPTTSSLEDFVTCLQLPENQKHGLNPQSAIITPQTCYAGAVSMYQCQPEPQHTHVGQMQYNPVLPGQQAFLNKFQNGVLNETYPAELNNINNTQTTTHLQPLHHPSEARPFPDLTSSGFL

Structure (SMILES) | Potency [1] | Potency [2] | Potency [3] | Potency [4] | Potency [5] | Potency (Aromatase (Homo sapiens)) | Potency [6] | Potency [7] | Potency [8] | Potency [9] | Potency [10] | Potency [11] | Potency [12] | PLD induction [9] | Potency [13] | Potency [14]
CO[C@H]1C[C@H](O[C@H]2[C@H](C)O[C@@H](O[C@@H]3/C(C)=C/C[C@@H]4C[C@@H](C[C@]5(C=C[C@H](C)[C@@H](C6CCCCC6)O5)O4)OC(=O)[C@@H]4C=C(C)[C@@H](O)[C@H]5OC/C(=C\C=C\[C@@H]3C)[C@]54O)C[C@@H]2OC)O[C@@H](C)[C@@H]1O | 2.66 µM (active) | 2.66 µM (active) | 16.9 µM (active) | inactive | 21.1 µM (active) | inactive | inactive | inactive | inactive | inactive | – | – | – | – | – | –
CC(=O)O[C@H]1CC[C@@]2(C)C(=CC[C@H]3[C@@H]4CC[C@H](C(C)=O)[C@@]4(C)CC[C@@H]32)C1 | inactive | inactive | – | 16.9 µM [inconclusive] (active) | inactive | inactive | inactive | inactive | inactive | – | inactive | inactive | inactive | 6.8% [at 7.66 µM] | – | –
CCCCCC(O)/C=C/C=O (centres undefined) | inactive | inactive | – | – | inactive | inactive | inactive | inactive | inactive | inactive | inactive | – | inactive | – | – | –
NC(=O)C[C@@H](N)C(=O)O | inactive | – | inactive | – | – | inactive | inactive | inactive | – | inactive | inactive | – | – | – | – | –
NNc1nnc(Cc2ccncc2)c2ccccc12 | inactive | 4.73 µM (active) | inactive | – | – | 13.3 µM (active) | inactive | 11.9 µM (active) | inactive | – | inactive | – | – | -2.11% [at 7.66 µM] | – | –
CC1(C)N=C(N)N=C(N)N1c1ccc(Cl)cc1 | inactive | – | 12 µM (active) | inactive | inactive | inactive | inactive | inactive | inactive | – | inactive | inactive | – | -3.82% [at 7.66 µM] | inactive | –
CC[C@]1(O)CC2CN(CCc3c([nH]c4ccccc34)[C@@](C(=O)OC)(c3cc4c(cc3OC)N(C)[C@H]3[C@@](O)(C(N)=O)[C@H](O)[C@]5(CC)C=CCN6CC[C@]43[C@@H]65)C2)C1 (some centres undefined) | 0.335 µM (active) | 0.168 µM (active) | – | – | – | inactive | – | – | – | inactive | – | 0.15 µM (active) | – | – | – | inactive
N[C@H](CCC(=O)O)C(=O)O | inactive | – | inactive | inactive | inactive | inactive | inactive | inactive | – | – | inactive | inactive | inactive | 0.563% [at 7.66 µM] | inactive | inactive
